Laboratory results as given in PubChem BioAssay (NCI).
This is part of a sample that, as a whole, favours compounds with a hit. Of some 83,000 tested, about 20% had one in any assay.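 Growth was measured after 48 h exposure to one concentration of compound in 96-well plates. Values under 10 count as active.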 Calls of active or inactive are those of the source.

Columns and labels:
Assay in all cases: NCI-60 one-dose screen, 48 h (100 = growth as untreated, 0 = no growth, -100 = all killed)
Conditions in all cases: 10 µM unless noted
NCI-H23 lung = system: NCI-H23 lung
NCI-H226 lung = system: NCI-H226 lung
NCI-H322M lung = system: NCI-H322M lung
HOP-62 NSCLC = system: HOP-62 NSCLC
NCI-H460 lung = system: NCI-H460 lung
HOP-92 NSCLC = system: HOP-92 NSCLC
NCI-H522 lung = system: NCI-H522 lung
A549/ATCC NSCLC = system: A549/ATCC NSCLC
786-0 renal = system: 786-0 renal
COLO 205 colon = system: COLO 205 colon
DU-145 prostate = system: DU-145 prostate
MALME-3M melanoma = system: MALME-3M melanoma
MDA-MB-231 breast = system: MDA-MB-231 breast
RXF 393 renal = system: RXF 393 renal
SF-268 CNS = system: SF-268 CNS
SF-295 CNS = system: SF-295 CNS
SF-539 CNS = system: SF-539 CNS
UACC-257 melanoma = system: UACC-257 melanoma
M14 melanoma = system: M14 melanoma

Measured: growth

Nc1nc(Cl)c2c(C(F)(F)F)cn(CC3CCNCC3)c2n1
inactive: NCI-H23 lung 47.5% | NCI-H226 lung 111% | NCI-H322M lung 100% | HOP-62 NSCLC 103% | NCI-H460 lung 103% | HOP-92 NSCLC 57.9% | A549/ATCC NSCLC 94.2% | 786-0 renal 95.5% | COLO 205 colon 94% | DU-145 prostate 109% | MALME-3M melanoma 101% | MDA-MB-231 breast 54.2% | RXF 393 renal 52.9% | SF-268 CNS 96.2% | SF-295 CNS 105% | SF-539 CNS 107% | UACC-257 melanoma 83.8% | M14 melanoma 57.3%
active: NCI-H522 lung 5.07%

CN1C(=O)C2(SCC(C(=O)NCC(=O)OC(C)(C)C)N2C(=O)C2CCCCC2)c2ccccc21 (configuration not stated)
inactive: NCI-H23 lung 94.4% | NCI-H226 lung 91.6% | NCI-H322M lung 95.3% | HOP-62 NSCLC 95% | NCI-H460 lung 102% | HOP-92 NSCLC 85.8% | NCI-H522 lung 80.9% | A549/ATCC NSCLC 95.2% | 786-0 renal 94.7% | COLO 205 colon 99.9% | DU-145 prostate 105% | MALME-3M melanoma 101% | MDA-MB-231 breast 100% | RXF 393 renal 105% | SF-268 CNS 96.7% | SF-295 CNS 96.9% | SF-539 CNS 99.8% | UACC-257 melanoma 92.7% | M14 melanoma 100%

CCNC(=O)Oc1ccc(/C(=C(/CC)Cc2ccccc2)c2ccc(OCCN3CCOCC3)cc2)cc1
inactive: NCI-H23 lung 66.8% | NCI-H226 lung 59.4% | NCI-H322M lung 72.8% | HOP-62 NSCLC 84% | NCI-H460 lung 44.7% | HOP-92 NSCLC 38.6% | NCI-H522 lung 56.4% | A549/ATCC NSCLC 36.7% | 786-0 renal 55.7% | COLO 205 colon 50.9% | DU-145 prostate 73.9% | MALME-3M melanoma 81.1% | MDA-MB-231 breast 71.4% | RXF 393 renal 42.7% | SF-268 CNS 43.7% | SF-295 CNS 68.7% | SF-539 CNS 77.2% | UACC-257 melanoma 79.4% | M14 melanoma 41.6%

C=C1C(=O)O[C@H]2[C@H]1CC/C(COC(=O)c1ccc(C#N)cc1)=C\CC[C@@]1(C)O[C@@H]21
active: NCI-H226 lung -0.563% | HOP-92 NSCLC -35.8% | NCI-H522 lung -89.6% | COLO 205 colon -77.7% | MALME-3M melanoma -22.4% | MDA-MB-231 breast 2.94% | RXF 393 renal -47.7% | SF-539 CNS -32.3%
inactive: NCI-H23 lung 54.4% | NCI-H322M lung 68.1% | HOP-62 NSCLC 61.3% | NCI-H460 lung 53.7% | A549/ATCC NSCLC 40.8% | 786-0 renal 22.9% | DU-145 prostate 18.4% | SF-268 CNS 56.8% | SF-295 CNS 73.3% | UACC-257 melanoma 52.2% | M14 melanoma 15.6%

COc1ccc(/C=N/C2=NNC(C)(c3ccccc3O)N2C(Cc2c[nH]c3ccccc23)C(=O)O)cc1 (configuration not stated)
inactive: NCI-H23 lung 22.8% | NCI-H226 lung 53.2% | NCI-H322M lung 56.1% | HOP-62 NSCLC 32.7% | NCI-H460 lung 20.4% | NCI-H522 lung 18.9% | A549/ATCC NSCLC 42.5% | 786-0 renal 58.3% | DU-145 prostate 58.9% | MALME-3M melanoma 12.9% | MDA-MB-231 breast 28.8% | RXF 393 renal 35.5% | SF-268 CNS 40.2% | SF-295 CNS 35.3% | SF-539 CNS 45.2% | UACC-257 melanoma 23.5% | M14 melanoma 10.8%
active: HOP-92 NSCLC 2.13% | COLO 205 colon 8.42%

CCCOC(=O)c1ccc([N+](=O)[O-])o1
inactive: NCI-H23 lung 108% | NCI-H226 lung 109% | NCI-H322M lung 108% | HOP-62 NSCLC 114% | NCI-H460 lung 91.4% | HOP-92 NSCLC 109% | NCI-H522 lung 85.4% | A549/ATCC NSCLC 101% | 786-0 renal 108% | COLO 205 colon 120% | DU-145 prostate 118% | MALME-3M melanoma 116% | MDA-MB-231 breast 103% | RXF 393 renal 109% | SF-268 CNS 100% | SF-295 CNS 120% | SF-539 CNS 93.8% | UACC-257 melanoma 110% | M14 melanoma 98.8%

COc1ccc(C2CC(c3cc(Cl)c(C)cc3OC)=NN2c2ccc(S(N)(=O)=O)cc2)cc1OC (configuration not stated)
inactive: NCI-H23 lung 75.8% | NCI-H226 lung 81.3% | NCI-H322M lung 104% | HOP-62 NSCLC 87.8% | NCI-H460 lung 89.8% | HOP-92 NSCLC 101% | NCI-H522 lung 74.3% | A549/ATCC NSCLC 73.2% | 786-0 renal 92.3% | COLO 205 colon 101% | DU-145 prostate 106% | MALME-3M melanoma 101% | MDA-MB-231 breast 84.6% | RXF 393 renal 77.7% | SF-268 CNS 90.1% | SF-295 CNS 123% | SF-539 CNS 103% | UACC-257 melanoma 87.2% | M14 melanoma 81.8%

O=C(Cn1c2ccccc2c2ccncc21)N/N=C\c1ccc2ccccc2c1
inactive: NCI-H23 lung 55% | NCI-H226 lung 31.9% | NCI-H322M lung 39.1% | HOP-62 NSCLC 19.8% | NCI-H522 lung 38% | COLO 205 colon 31.6% | SF-268 CNS 41.6% | SF-295 CNS 28.7% | SF-539 CNS 27.6% | UACC-257 melanoma 59.7% | M14 melanoma 30.9%
active: NCI-H460 lung 5.42% | HOP-92 NSCLC -7.39% | A549/ATCC NSCLC -10.1% | 786-0 renal -3.98% | DU-145 prostate 9.11% | MALME-3M melanoma 3.45% | MDA-MB-231 breast 5.36% | RXF 393 renal 1.74%
